Measurements taken from PubChem BioAssay AID1159580 (chemical genetic matrix, 2015).
Out of some 5,500 compounds screened, about 2,000 (36%) were called active. Inconclusive results (about 18%) are left out. No stated cut-off is given here; in the data, active means normalized growth mostly below about 0.91 (no sharp cut-off); inconclusive means no clear call, values can overlap the other calls; inactive means mostly above about 0.92. This is one part of the list.

Assay: chemical genetic growth profiling, strain panel (AID 1159580);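 further: tested at 20 µM; growth read once vehicle control cultures reached saturation at 30 °C; 1 = growth at the plate median or of vehicle wells; lower values mean less growth of the strain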
Conditions: growth OD

Measured: normalized growth

O=C1C=CC2=C3c4cc(O)c(O)cc4CC3(O)COC2=C1O (centres undefined)
inactive: S. cerevisiae deletion strains, locus YJR043C, strain POL32, active compounds read low 0.868 | S. cerevisiae deletion strains, locus YJR066W, strain TOR1, active compounds read low 0.953 | S. cerevisiae deletion strains, locus YJR075W, strain HOC1, active compounds read low 0.981 | S. cerevisiae deletion strains, locus YKL068W, active compounds read low 1.02 | S. cerevisiae deletion strains, locus YKL085W, strain MDH1 (second series), active compounds read low 1.02 | S. cerevisiae deletion strains, locus YKL085W, strain MDH1, active compounds read low 1.02 | S. cerevisiae deletion strains, locus YKL160W, strain elf1, active compounds read low 1.01 | S. cerevisiae deletion strains, locus YKR001C, strain vps1, active compounds read low 1.06 | S. cerevisiae deletion strains, locus YKR026C, strain gcn3, active compounds read low 1.05 | S. cerevisiae deletion strains, locus YKR091W, strain srl3, active compounds read low 1.04 | S. cerevisiae deletion strains, locus YLL001W, strain dnm1, active compounds read low 1 | S. cerevisiae deletion strains, locus YLL026W, active compounds read low 1.02 | S. cerevisiae deletion strains, locus YLL041C, strain sdh2, active compounds read low 1.02 | S. cerevisiae deletion strains, locus YLR027C, strain aat2, active compounds read low 1.01 | S. cerevisiae deletion strains, locus YLR039C, strain RIC1, active compounds read low 0.848 | S. cerevisiae deletion strains, locus YLR058C, strain SHM2, active compounds read low 0.92 | S. cerevisiae deletion strains, locus YLR102C, strain apc9, active compounds read low 1.03 | S. cerevisiae deletion strains, locus YLR113W, strain HOG1, active compounds read low 1.06 | S. cerevisiae deletion strains, locus YLR221C, strain rsa3, active compounds read low 0.992 | S. cerevisiae deletion strains, locus YLR258W, strain gsy2, active compounds read low 0.996 | S. cerevisiae deletion strains, locus YLR262C, strain YPT6 (second series), active compounds read low 0.875 | S. cerevisiae deletion strains, locus YLR262C, strain YPT6, active compounds read low 0.931 | S. cerevisiae deletion strains, locus YLR268W, strain sec22, active compounds read low 1.01 | S. cerevisiae deletion strains, locus YLR320W, strain mms22, active compounds read low 1.04 | S. cerevisiae deletion strains, locus YLR330W, strain CHS5, active compounds read low 1.01 | S. cerevisiae deletion strains, locus YLR342W, strain FKS1 (second series), active compounds read low 0.86 | S. cerevisiae deletion strains, locus YLR342W, strain FKS1, active compounds read low 0.994 | S. cerevisiae deletion strains, locus YLR357W, strain rsc2, active compounds read low 0.88 | S. cerevisiae deletion strains, locus YLR370C, strain arc18, active compounds read low 0.977 | S. cerevisiae deletion strains, locus YLR371W, strain rom2, active compounds read low 0.96 | S. cerevisiae deletion strains, locus YLR384C, strain iki3, active compounds read low 1.02 | S. cerevisiae deletion strains, locus YLR418C, strain cdc73, active compounds read low 0.954 | S. cerevisiae deletion strains, locus YML016C, strain PPZ1, active compounds read low 0.938 | S. cerevisiae deletion strains, locus YML032C, strain rad52, active compounds read low 1.05 | S. cerevisiae deletion strains, locus YML120C, strain ndi1, active compounds read low 1.02 | S. cerevisiae deletion strains, locus YML124C, strain tub3, active compounds read low 1.03 | S. cerevisiae deletion strains, locus YMR078C, strain ctf18, active compounds read low 1.05 | S. cerevisiae deletion strains, locus YMR125W, strain sto1, active compounds read low 1.11 | S. cerevisiae deletion strains, locus YMR129W, active compounds read low 1.03 | S. cerevisiae deletion strains, locus YMR205C, strain PFK2, active compounds read low 1.05 | S. cerevisiae deletion strains, locus YMR223W, strain ubp8, active compounds read low 1.01 | S. cerevisiae deletion strains, locus YMR263W, strain SAP30, active compounds read low 0.965 | S. cerevisiae deletion strains, locus YMR307W, strain GAS1, active compounds read low 0.815 | S. cerevisiae deletion strains, locus YNL067W, strain RPL9B, active compounds read low 0.956 | S. cerevisiae deletion strains, locus YNL071W, strain lat1, active compounds read low 1.04 | S. cerevisiae deletion strains, locus YNL183C, strain NPR1, active compounds read low 0.983 | S. cerevisiae deletion strains, locus YNL233W, strain BNI4, active compounds read low 0.97 | S. cerevisiae deletion strains, locus YNL248C, strain rpa49, active compounds read low 1.03 | S. cerevisiae deletion strains, locus YNL250W, strain rad50, active compounds read low 1 | S. cerevisiae deletion strains, locus YNL271C, strain bni1, active compounds read low 1.01 | S. cerevisiae deletion strains, locus YNL298W, strain CLA4, active compounds read low 1.01 | S. cerevisiae deletion strains, locus YNL307C, strain MCK1, active compounds read low 1.02 | S. cerevisiae deletion strains, locus YNL322C, strain KRE1 (second series), active compounds read low 1.05 | S. cerevisiae deletion strains, locus YNR049C, strain mso1, active compounds read low 1.05 | S. cerevisiae deletion strains, locus YNR052C, strain pop2, active compounds read low 1.01 | S. cerevisiae deletion strains, locus YOL012C, strain htz1 0.462 | S. cerevisiae deletion strains, locus YOL147C, strain pex11, active compounds read low 1.03 | S. cerevisiae deletion strains, locus YOR001W, strain rrp6, active compounds read low 1.01 | S. cerevisiae deletion strains, locus YOR061W, strain CKA2, active compounds read low 0.977 | S. cerevisiae deletion strains, locus YOR069W, strain VPS5, active compounds read low 0.992 | S. cerevisiae deletion strains, locus YOR070C, strain gyp1, active compounds read low 0.969 | S. cerevisiae deletion strains, locus YOR080W, strain dia2, active compounds read low 1.04 | S. cerevisiae deletion strains, locus YOR083W, strain WHI5, active compounds read low 0.965 | S. cerevisiae deletion strains, locus YOR136W, strain idh2, active compounds read low 1.05 | S. cerevisiae deletion strains, locus YOR144C, strain elg1, active compounds read low 1.03 | S. cerevisiae deletion strains, locus YOR184W, strain ser1, active compounds read low 1.04 | S. cerevisiae deletion strains, locus YOR231W, strain MKK1, active compounds read low 1.02 | S. cerevisiae deletion strains, locus YOR265W, strain rbl2, active compounds read low 1.02 | S. cerevisiae deletion strains, locus YOR270C, strain vph1, active compounds read low 0.956 | S. cerevisiae deletion strains, locus YOR290C, strain snf2, active compounds read low 0.985 | S. cerevisiae deletion strains, locus YOR316C, strain cot1, active compounds read low 1.04 | S. cerevisiae deletion strains, locus YPL078C, strain atp4, active compounds read low 1.01 | S. cerevisiae deletion strains, locus YPL106C, strain sse1, active compounds read low 0.99 | S. cerevisiae deletion strains, locus YPL240C, strain hsp82, active compounds read low 1.03 | S. cerevisiae deletion strains, locus YPL241C, strain CIN2, active compounds read low 0.994 | S. cerevisiae deletion strains, locus YPL256C, strain CLN2, active compounds read low 1.05 | S. cerevisiae deletion strains, locus YPR119W, strain clb2, active compounds read low 1.02 | S. cerevisiae deletion strains, locus YPR141C, strain kar3, active compounds read low 1.01 | S. cerevisiae deletion strains, locus YPR163C, strain tif3, active compounds read low 1.02 | S. cerevisiae deletion strains, locus YPR167C, strain met16, active compounds read low 1.04 | S. cerevisiae deletion strains, strain wtn01, active compounds read low 1.03
active: S. cerevisiae deletion strains, locus YKL009W, strain mrt4, active compounds read low 1.16 [resistant] | S. cerevisiae deletion strains, locus YKL190W, strain CNB1, active compounds read low 0.908 | S. cerevisiae deletion strains, locus YMR058W, strain fet3, active compounds read low 0.611 | S. cerevisiae deletion strains, locus YNL128W, strain TEP1, active compounds read low 0.845 | S. cerevisiae deletion strains, locus YNL209W, strain ssb2, active compounds read low 0.831 | S. cerevisiae deletion strains, locus YOR106W, strain vam3, active compounds read low 0.811 | S. cerevisiae deletion strains, locus YPL051W, strain arl3, active compounds read low 0.884 | S. cerevisiae strains, strain wild type, active compounds read low 0.814
